Test results as given in PubChem BioAssay (NCATS).
Results filed as inconclusive are left out. Calls of active or inactive are those of the source. The call rests on the fitted dose curve; in most records, active means well fitted curve in the direction sought with a large enough effect; inconclusive means small, poorly fitted or top-dose-only effect, or another doubt; inactive means no such curve, though single readings can be large; an effect the other way counts as inactive or inconclusive.

Key:
[1] = qHTS for ATAD5 Antagonist screened against the NCATS CANVASS Library (AID 1347370);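 further: HEK293T cells carrying an ATAD5 luciferase reporter co-treated with 10 µM 5-fluorouridine; series mostly up to about 46 µM; nearly all actives have a fitted effect of over 65% in size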
Text: (§1) Natural products and their derivatives continue to be wellsprings of nascent therapeutic potential. However, many laboratories have limited resources for biological evaluation, leaving their previously isolated or synthesized compounds largely or completely untested. To address this issue, the Canvass library of natural products was assembled (https://tripod.nih.gov/canvass), in collaboration with academic and industry researchers, for quantitative high-throughput screening (qHTS) across a diverse set of cell-based and biochemical assays. […] The library was formatted into 1536-well plates and evaluated in 50 qHTS (in an 11-pnt concentration series) bioassays with broad scope of disease-relevant mechanisms. The resulting data set from 50 different assays was then systematically analyzed to identify overall trends and specific natural products with interesting biological activities. […] Luminescence intensity is proportional to ATAD5 expression. […]
ATAD5 Agonist assay protocol: 1. […] A first readout of fluorescence signal was acquired via the ViewLux (PerkinElmer) plate reader using filter sets for AFC (380-400nmEx/505Em) and 1 second exposure setting. […] 8.#A second readout of luminescence signal was acquired via the ViewLux plate reader using a clear emission filter, 10 second exposure setting.

[2] = J3T Cancer Cell Toxicity qHTS against the NCATS CANVASS Library (AID 1347371);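 further: J3T is a canine glioma cancer cell line seeded at 500 cells per well; series mostly up to about 46 µM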
Method in brief: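 Dog glioma J3T, 500 cells/well; cpd 11-pt qHTS; 72 hr, 37C/5% CO2; CellTiterGlo ATP luminescence readout.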

[3] = molecular target: Nuclear receptor subfamily 1 group I member 3 (Homo sapiens) (UniProt Q14994); assay: qHTS for Constitutive Androstane Receptor (CAR) Antagonist screened against the NCATS CANVASS Library (AID 1347372);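 further: cells stimulated with 50 nM CITCO agonist so inhibition reflects antagonism; series mostly up to about 46 µM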
Method in brief: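 Cells were seeded and left 4hr to attach, then received compound at 11 concentrations and 50 nM CITCO. Following 24hr incubation, fluorescence viability and luciferase luminescence were read sequentially.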

[4] = molecular target: Nuclear receptor subfamily 1 group I member 3 (Homo sapiens) (UniProt Q14994); assay: qHTS for Constitutive Androstane Receptor (CAR) Agonist screened against the NCATS CANVASS Library (AID 1347373);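 further: every well also contained 1.5 µM PK11195 alongside the test compound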
Method in brief: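 Luciferase read-out (ONE-Glo, 30 min RT) of CYP2B6-2.2kb promoter activity in double-stable HepG2-hCAR cells after 24hr compound exposure with 1.5uM PK11195 present; viability measured first by CellTiter-Fluor.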

[5] = qHTS for Hypoxia signaling pathway (HIF-1) antagonists against the NCATS CANVASS Library (AID 1347374);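 further: HRE-bla ME-180 cells stimulated with cobalt chloride to stabilize HIF-1alpha; series mostly up to about 38 µM; nearly all actives have a fitted effect of over 60% in size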
Text: Natural products and their derivatives continue to be wellsprings of nascent therapeutic potential. However, many laboratories have limited resources for biological evaluation, leaving their previously isolated or synthesized compounds largely or completely untested. To address this issue, the Canvass library of natural products was assembled (https://tripod.nih.gov/canvass), in collaboration with academic and industry researchers, for quantitative high-throughput screening (qHTS) across a diverse set of cell-based and biochemical assays. […] We collected pure natural products to circumvent deconvolution and structure elucidation due to time and resource limitations. The library was formatted into 1536-well plates and evaluated in 50 qHTS (in an 11-pnt concentration series) bioassays with broad scope of disease-relevant mechanisms. The resulting data set from 50 different assays was then systematically analyzed to identify overall trends and specific natural products with interesting biological activities. […] The compounds were also tested for auto fluorescence that may interfere with the biological target readout resulting in potential false positives and/or negatives. […]
HIF-1 antagonist assay protocol: 1. […] The fluorescence intensity was obtained using the EnVision (PerkinElmer, Shelton, CT) plate reader using a 405 nm excitation, and 460 and 530 nm emission filters. […]

[6] = qHTS for Hypoxia signaling pathway (HIF-1) agonists against the NCATS CANVASS Library (AID 1347375)
Method in brief: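 Read-out: beta-lactamase FRET (CCF4-AM, ex 405, em 460 and 530 nm) after 2 h at room temperature. ME-180 cells stably carrying HRE-bla were treated 17 h at 37C with compounds in an 11-point concentration series.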

[7] = 10-beta competent E. coli microbial cell viability qHTS against the NCATS CANVASS Library (AID 1347376); further: series mostly up to about 46 µM
Method in brief: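 Luminescence from BacTiter-Glo ATP detection served as the viability read-out; bacteria (0.2 OD) had been incubated overnight at 37C with pin-transferred compounds at 11 concentrations.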

[8] = DH5-alpha competent E. coli microbial cell viability qHTS against the NCATS CANVASS Library (AID 1347377)
Text: as §1, with “The BacTiter-Glo microbial cell viability assay” for “Luminescence intensity”, “a homogeneous method for determining the number of viable bacterial cells in culture based on quantitation of the ATP present. […] The homogeneous assay procedure involves adding a single reagent (BacTiter-GloTM Reagent) directly” for “proportional”, “bacterial cells in medium and measuring luminescence.” for “ATAD5 expression.”

[9] = qHTS for H2AX Agonists against the NCATS CANVASS Library (AID 1347378);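 further: phospho-H2AX S139 level in CHO-K1 lysates by TR-FRET emission ratio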
Method in brief: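 CHO-K1, 1000 cells/well, o/n 37C; cpd several conc, 3 hr 37C, 0.76% DMSO; lyse 30 min RT; cryptate anti-pH2AX(S139) + d2 anti-H2AX, 24 hr RT; HTRF 665/620.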

[10] = qHTS for Inflammasome Signaling Inhibitors: IL-1-beta AlphaLISA screen against the NCATS CANVASS Library (AID 1347379);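 further: human THP-1 cells primed with LPS then triggered with ATP; secreted IL-1B measured as AlphaLISA emission at 615 nm; lower signal means less IL-1B release which is the wanted effect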
Method in brief: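 THP-1, 1 hr compound pre-incubation, then LPS 250 ng/mL + ATP 1.25 mM (final); 16 hr total with compound; IL-1B AlphaLISA, ex 680/em 615 nm; 11-point qHTS, up to 57.5 uM final.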

Measured: outcome

Nuclear receptor subfamily 1 group I member 3 (Homo sapiens), sequence (Q14994 whole entry, looked up): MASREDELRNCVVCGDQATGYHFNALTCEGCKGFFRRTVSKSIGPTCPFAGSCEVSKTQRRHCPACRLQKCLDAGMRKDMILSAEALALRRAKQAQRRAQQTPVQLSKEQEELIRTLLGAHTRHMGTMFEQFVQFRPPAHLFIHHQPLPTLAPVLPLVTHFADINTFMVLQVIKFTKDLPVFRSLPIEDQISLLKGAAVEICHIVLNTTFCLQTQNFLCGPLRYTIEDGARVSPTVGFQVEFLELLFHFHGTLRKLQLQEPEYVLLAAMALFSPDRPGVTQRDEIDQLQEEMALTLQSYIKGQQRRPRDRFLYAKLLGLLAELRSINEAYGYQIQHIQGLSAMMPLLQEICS

C[C@@H]1O[C@@H](OC[C@H]2O[C@@H](Oc3c(-c4ccc(O)c(O)c4)oc4cc(O)cc(O)c4c3=O)[C@H](O)[C@@H](O)[C@@H]2O)[C@H](O)[C@H](O)[C@H]1O
inactive: all assays above
